These results are taken from PubChem BioAssay AID485313 (National Center for Advancing Translational Sciences (NCATS), 2010).

In all, about 320,000 compounds went through this assay and about 7,600 (2.4%) were called active. A call without a number means that no potency is given here. Not shown: some 3% with an inconclusive outcome. Calls follow the shape of the dose curve; as a rule, active = well fitted activation curve with a large enough effect; inconclusive = small, poorly fitted or top-dose-only effect; inactive = no such curve, though single readings can be large or run the other way. For the sample, actives were picked, then their nearest neighbours and some compounds at random.
Potency is read from the fitted curve at half-maximal effect.

This test can be described thus: qHTS Assay for NPC1 Promoter Activators. Also: nearly all actives have a fitted effect of over 60% in size. The following applies: Huh7 NPC1 promoter luciferase reporter, 24 h; series mostly up to 9.22 µM. The source says:
NIH Chemical Genomics Center [NCGC] NIH Molecular Libraries Probe Production centers Network [MLPCN] MLPCN Grant: MH089375-01A1 Assay Submitter (PI): Yiannis A. Ioannou NCGC Assay Overview: Niemann Pick Type C (NPC) is a rare neurodegenerative lipidosis that is characterized by lipid storage in the endosomal/lysosomal system. Treatment modalities for this devastating disease are currently non-existent due to the severe obstacles associated with accessing the central nervous system with proteins or genes. The majority of mutations causing NPC disease are missense mutations that are distributed throughout the length of the NPC1 protein, with the most prevalent being the I1061T allele. Although NPC1 mutant proteins may be functional, they are typically trapped in the ER due to misfolding. […] We have developed and optimized a cell based luciferase reporter assay in 1536 well format for the identification of up-regulators of the mutant NPC1 promoter.
The NPC1 promoter is cloned in front of the luciferase reporter gene, therefore NPC promoter activation results in luciferase expression. Frozen stock of the NPC1 promoter transfected Huh7 cells were obtained from the laboratory of Dr. Yiannis Ioannou (The Mount Sinai School of Medicine, New York, NY). Cells were propagated and maintained at NCGC in medium containing RPMI-1640 supplemented with 10% FBS, 2mM L-glutamine, and 50ug/ml penicillin/streptomycin. Cells were harvested in and plated for assays in OP-MEM I reduced-serum medium supplemented with 10% FBS. The Amplite luciferase reporter gene assay kit was purchased from ABD Bioquest and prepared/stored according to manufacturers recommendations. qHTS Assay Setup: 1.#Dispensed 5ul of Huh7 cells stably expressing NPC1-luciferase at a density of 1500 cells per well 1536-well plates. 2.#Incubate cells at 37C, 5% CO2, and 95% humidity for 2 hours. 3.#Transferred 23nl per well of compound in DMSO solution. 4.#Incubated at 37C, 5% CO2, and 95% humidity for 24 hours. 5.#Dispensed 3ul per well of Amplite reagent(ABD Bioquest) per well. 6.#Incubate at ambient for 10 minutes. 7.#Read using the luminescence protocol on the ViewLux plate reader (Perkin Elmer).
Regarding `O=C(Nc1ccc2sc3ccccc3c(=O)c2c1)c1ccccc1Cl`, the Potency was 3160 nM (active).
As for `COCCn1c(C)cc(C(=O)COC(=O)CNC(=O)c2ccco2)c1C`, the Potency entry was “inactive”.
On to `N#CCCN(C(=O)COC(=O)C1CCN(c2ccc(C(F)(F)F)cn2)CC1)c1ccc(F)cc1`, for which the Potency entry was “inactive”.
As to `CCCCN(C(=O)c1ccc2ccccc2c1)c1c(N)n(CCCC)c(=O)[nH]c1=O`, the Potency result is “inactive”.
`Cc1ccc(S(=O)(=O)N(C)C)cc1NC(=O)C(C)OC(=O)c1ccc2ccccc2n1` (stereo not given): the Potency result is “inactive”.
As for `O=C(COc1ccccc1O)NC1CCCC1`, the Potency entry is “inactive”.
In the case of `O=C(Nc1ccc2c(c1)OCCO2)c1cnccn1`, the Potency is 2820 nM (active).
The same measure for `O=C(COc1ccccc1Cl)N1N=C(c2cccs2)CC1c1ccco1` (stereo not given): “inactive”; for `CN(CC(=O)Nc1c(Cl)cccc1Cl)C(=O)CC1OC(=O)c2ccccc21` (stereo not given): “inactive”; for `COc1ccc(Cn2c(=S)[nH]c3cc(C(=O)N4CCCCC4)ccc3c2=O)cc1`: “inactive”.
With `NS(=O)(=O)c1ccc(CCNC(=O)COC(=O)COc2cccc(C(F)(F)F)c2)cc1`, the Potency result was “inactive”.
Next, `Cc1cnc(CN(C)C(=O)C2CCC(=O)N(CCc3cccc(F)c3)C2)[nH]1` (stereo not given): “inactive”; `COc1ccc(/C=N/Nc2nc3ccccc3c(=O)[nH]2)cc1`: 3160 nM (active); `CN(C)S(=O)(=O)c1cccc(NC(=O)COc2ccc3ccccc3c2)c1`: “inactive”.
The same measure for `COc1ccc(OC)c(S(=O)(=O)Nc2c(C)nn(C)c2C)c1`: “inactive”; for `Cc1nc(-c2ccccc2)sc1C(=O)/C=C/N(C)C`: 2820 nM (active).
The same measure for `COc1ccc(CCNC(=O)CSc2nnc(CNC(=O)c3cccs3)o2)cc1OC`: “inactive”.
As for `O=C(/C=C/c1cccc([N+](=O)[O-])c1)OCC(=O)N1CCOCC1`, the Potency result is “inactive”.
`CCOc1ccc(NC(=O)CN(C)C(=O)Cc2sc(C)nc2-c2ccc(F)cc2)cc1OCC`: the Potency entry is “inactive”.
Next, `CS(=O)(=O)c1ccc2nc(NC(=O)c3ccc(Cl)nc3)sc2c1`: “inactive”.
The same measure for `N#Cc1c(NC(=O)C2CCCO2)sc2c1CCCCC2` (stereo not given): 3550 nM (active); for `O=C(NCc1cccnc1)C(=O)Nc1nc(-c2ccccc2)cs1`: “inactive”.
The same measure for `O=C(Nc1ccncc1)c1c(F)cccc1F`: “inactive”; for `O=C(Nn1cnc2ccccc2c1=O)c1ccccc1`: “inactive”.
`COc1ccc(CNC(=O)COC(=O)c2c(C)nn(-c3ccccc3)c2C)cc1OC`: the Potency result was “inactive”.
Consider `CCOc1ccc(/C=N/Nc2nncc(-c3ccccc3)n2)cc1OC`, for which the Potency result was “inactive”.
The same measure for `Cn1ccnc1SCC(=O)Nc1ccc2c(c1)OCCO2`: 2510 nM (active).
For `C/C(=N\O)C1(C)N(O)C(C)(C)C(c2ccc(Br)cc2)=[N+]1[O-]` (stereo not given), the Potency entry was “inactive”.
Regarding `CCCn1nc(C(=O)OCc2nc(N)nc(Nc3ccccc3C)n2)c2ccccc2c1=O`, the Potency result was “inactive”.
Regarding `CCN(CC(=O)NCc1cccs1)C(=O)/C=C/c1ccc(C)cc1`, the Potency result was “inactive”.
